# Test results reported in PubChem BioAssay (Tox21).
# Records with an inconclusive call do not appear. Where a call stands in place of a potency, no number is given. Active and inactive are the calls of the source. Calls come from the whole dose curve.
# Biological target: Beta-2 adrenergic receptor (Homo sapiens) (UniProt P07550)
# Assay: Adrenergic beta2 receptor (ADRB2) small molecule antagonists, cell-based qHTS assay (AID 1963592); note: nearly all actives have a fitted effect of over 50% in size
# Conditions: CHO-ADRB2 cells, isoproterenol-stimulated cAMP HTRF ratio, 0.5 h; series mostly up to 92.4 µM
# Source text: U.S. Tox21 Program National Center for Advancing Translational Sciences [NCATS] Division of Preclinical Innovation [DPI] U.S. Environmental Protection Agency [EPA] National Institutes of Environmental Health Sciences [NIEHS] National Toxicology Program [NTP] U.S. Food and Drug Administration [FDA] Tox21 Assay Overview: Beta adrenergic receptors (Beta-ARs) belong to the G-protein coupled receptor (GPCR) superfamily, includes three subtypes - beta1, beta2, and beta3. Beta1-AR is the predominant receptor subtype expressed in the heart, and beta2-AR is expressed in the kidney, lung, blood vessel and in the heart, and beta3 is found in the adipocytes. Beta1 and 2 ARs couple to Gs protein and elevate cyclic adenosine mono phosphate (cAMP), which activates protein kinase A and leads to the downstream signaling responsible for the physiological actions. Beta-AR agonists or antagonists are the most prescribed therapeutic agents for heart failure and asthma, and these were one of the first target receptors for the rational drug design. Tox21 10K compound library was screened using the cAMP-Gs dynamic assay (Cisbio Bioassays, Shelton, CT) to identify agonists/antagonists of the Gs-coupled human adrenergic, beta2 receptor (ADRB2) in the CHO-ADRB2 cell line (Codex BioSolutions, Inc. Gaithersburg, MD), which stably over-expresses ADRB2. The principle of cAMP-Gs dynamic assay is based on HTRF technology, which facilitates the fluorescence resonance energy transfer (FRET) between donor Europium cryptate and acceptor d2-labeled cAMP. The cAMP generated within cells competes with the red acceptor, d2-labled cAMP, for binding to the monoclonal anti-cAMP-cryptate (Europium donor). An increase in intracellular cAMP leads to the disruption of FRET signal, and the signal is inversely proportional to the cAMP concentration. Propranolol HCl (Sigma-Aldrich, St. Louis, MO) was used as a positive control in the screening.
# Tox21 Assay Protocol Summary: CHO-ADRB2 cells were dispensed at 1,000/well in 4uL assay medium into white/solid 1536-well plates (Greiner Bio-One North America Inc., Monroe, NC) using a Multidrop Combi dispenser (ThermoFisher Scientific, Waltham, MA). The assay plates were incubated at 37C and 5% CO2 for an overnight (18-20hr). Then positive control and test compounds dissolved in DMSO were transferred to the assay plates at 23nL using a Pintool station (Wako, San Diego, CA). Following the compound and positive control transfer, 1uL agonist-stimulation mix containing 1nM Isoproterenol HCl, 100uM IBMX and 25uM Ro-20-1724 was added to each well of the assay plates using BioRAPTR Flying Reagent Dispenser (FRD, Beckman Coulter, Brea, CA). The assay plates were incubated at room temperature for 0.5hr. Then 2.5ul each d2-labled cAMP and anti-cAMP-cryptate solutions were added separately to each well of the assay plates using an FRD and the assay plates were incubated at room temperature for 1hr. The fluorescence signal was measured at two different wavelengths (665nm and 615nm) using an Envision plate reader (Perkin Elmer, Shelton, CT). Data were expressed as the ratio of 665 nm/615 nm.
# Chain of Beta-2 adrenergic receptor (Homo sapiens) (P07550 whole entry, looked up): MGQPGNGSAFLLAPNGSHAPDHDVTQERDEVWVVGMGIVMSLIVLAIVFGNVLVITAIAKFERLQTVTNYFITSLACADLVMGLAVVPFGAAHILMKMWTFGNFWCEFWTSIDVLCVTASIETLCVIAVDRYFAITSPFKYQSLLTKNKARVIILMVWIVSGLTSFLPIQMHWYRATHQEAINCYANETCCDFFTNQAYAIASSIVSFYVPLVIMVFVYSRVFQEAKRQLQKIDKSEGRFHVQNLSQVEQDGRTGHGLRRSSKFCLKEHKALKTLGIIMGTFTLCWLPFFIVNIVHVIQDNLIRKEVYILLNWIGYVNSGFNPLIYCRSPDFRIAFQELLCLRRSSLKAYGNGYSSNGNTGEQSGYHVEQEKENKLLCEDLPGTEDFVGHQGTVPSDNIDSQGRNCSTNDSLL
row,Structure (SMILES),Potency
1,CN1CCC(O)(c2ccc(F)cc2)C(C(=O)c2ccc(F)cc2)C1 (stereo not given),inactive
2,COC(=O)C(C)N(C(=O)Cc1ccccc1)c1c(C)cccc1C (stereo not given),inactive
3,O=C1CN2CCOC2(c2ccccc2Cl)c2cc(Cl)ccc2N1 (stereo not given),inactive
4,CCCN(CC1CC1)c1c([N+](=O)[O-])cc(C(F)(F)F)cc1[N+](=O)[O-],inactive
5,C=CC(=O)OCC(C)O (stereo not given),inactive
6,CC(Cl)(Cl)[N+](=O)[O-],inactive
7,CCCCCCCCCCCCCN1CC(C)OC(C)C1 (stereo not given),inactive
8,CCC1(CC)C(=O)NC(=O)NC1=O,inactive
9,CO/N=C(/C(=O)OC)c1ccccc1COc1ccccc1C,inactive
10,O=S1(=O)OCC2C(CO1)C1(Cl)C(Cl)=C(Cl)C2(Cl)C1(Cl)Cl (stereo not given),inactive
11,CCOC(=O)CCl,inactive
12,CCOc1cc(OP(=S)(OC)OC)nc(CC)n1,inactive
13,CN(CCCC(O)c1cccnc1)N=O (stereo not given),inactive
14,CCOC(=O)COc1ccc(Cl)cc1Cl,inactive
15,N#CC(C#N)=Cc1ccc(O)c(O)c1,inactive
16,ClC(Cl)Br,inactive
17,II,inactive
18,C=CC(=O)OCCN(C)C,inactive
19,O=C(O)c1cc[c]([Hg][Cl])cc1,inactive
20,COc1ccc(-c2ccccc2)cc1NNC(=O)OC(C)C,inactive

row,Structure (SMILES),Potency
1,CCCCCCCCBr,inactive
2,CCCCOCN(C(=O)CCl)c1c(CC)cccc1CC,inactive
3,CCOC(=O)[C@]1(c2ccccc2)Oc2ccccc2[C@@H]1N,inactive
4,COc1ccc(Cc2nccc3cc(OC)c(OC)cc23)cc1OC,inactive
5,Clc1cc(Cl)c(Cl)c(Cl)c1,inactive
6,O.O.O.O.O.O.O.O=S(=O)([O-])[O-].[Co+2],inactive
7,N#CNC#N,inactive
8,COC(=O)/C=C(\C)OP(=O)(OC)OC,inactive
9,CN[C@@H](C)[C@H](O)c1ccccc1,inactive
10,Nc1ccc(Sc2ccc(N)cc2)cc1,inactive
11,CCCN(CCC)CCc1c[nH]c2ccccc12,inactive
12,CCN(CC)C(C)C(=O)c1ccccc1 (stereo not given),inactive
13,O=C(Nc1ccc(F)cc1F)c1cccnc1Oc1cccc(C(F)(F)F)c1,inactive
14,COC(=O)c1cc(Oc2ccc(Cl)cc2Cl)ccc1[N+](=O)[O-],inactive
15,CC(C)CBr,inactive
16,CC(CC(C(N)=O)(c1ccccc1)c1ccccc1)N(C)C (stereo not given),inactive
17,O=C(O)[C@H](O)[C@@H](O)C(=O)O,inactive
18,OCCCBr,inactive
19,COP(=S)(OC)Oc1ccc(S(N)(=O)=O)cc1,inactive
20,CC(Cc1ccccc1)N(C)Cc1ccco1 (stereo not given),inactive
